Screening data (PubChem)
ELG1 genotox: inducers of genotoxicity in HEK293T ELG1-luciferase cells; HEK293T ELG1-luciferase reporter, luminescence, 16 h; Potency, µM (highest dose often 46 µM), for the others: at the highest dose activity change, positive = activation, hits mostly activators; hit rate 1.3% among 330,000; AID 504466; further: % of control where 0% means no effect; nearly all actives have a fitted effect of over 60% in size
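DMSO vehicle served as control against compound-treated ELG1-luciferase HEK293T cells; exposure lasted 16 hr at 37 °C and 5% CO2, followed by ONE-Glo luminescence detection after 30 min.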
Rab9 prom act: Rab9 promoter activation; Huh7 Rab9 promoter-luciferase reporter, luminescence, 24 h; Potency, µM (top dose mostly 9.22 µM), inactives show at the highest dose activation, negative = inhibition, actives largely listed as activators; hit rate 2.8% among 320,000; AID 485297; further: % of control where 0% means no effect; nearly all actives have a fitted effect of over 60% in size
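Luminescence read-out: Huh7 cells stably expressing Rab9-luciferase, treated 24 h with compound at 37 °C, then lysed with luciferase reagent for 10 min at ambient before reading.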
NPC1 prom act: activates the NPC1 promoter; Huh7 NPC1 promoter luciferase reporter, 24 h; Potency, µM (highest dose often 9.22 µM), for the others: at the highest dose activation, usual class: activators; hit rate 2.4% among 320,000; AID 485313; further: % of control where 0% means no effect; nearly all actives have a fitted effect of over 60% in size
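Luminescence from an NPC1 promoter-driven luciferase reporter in stably transfected Huh7 cells was measured after 24 h compound treatment at 37 °C, followed by 10 min ambient incubation with luciferase detection reagent.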
SMN2 splice enh: enhancers of SMN2 splice variant expression; HEK293 SMN2-luciferase splicing reporter, luminescence, 30-36 h; Potency, µM (highest dose often 46.1 µM), for the others: at the top dose activity change, positive = activation, hits mostly activators; hit rate 2.8% among 210,000; AID 1458; further: % of control where 0% means no effect; nearly all actives have a fitted effect of over 55% in size
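HEK293 cells carry an SMN2 […]–luciferase reporter in which exon 7 inclusion puts luciferase in frame. Cells were plated 10-12 h before compound addition, then incubated 30-36 h at 37C. ONE-Glo luminescence was read; sodium butyrate at 4.5 mM final served as control.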
FLuc counter: inhibits or activates purified firefly luciferase, miR-21 counter-screen; Potency, µM (titrated, usually from 57.5 µM), for the others: at the top dose activity change, negative = inhibition, hits mostly inhibitors; purified FLuc, Km substrates, luminescence inhibition; P08659; hit rate 6.9% among 360,000;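 further: plate controls were vehicle for no effect and reference inhibitor for full effect; nearly all actives have a fitted effect of over 55% in size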
Target sequence (P08659 whole entry, looked up): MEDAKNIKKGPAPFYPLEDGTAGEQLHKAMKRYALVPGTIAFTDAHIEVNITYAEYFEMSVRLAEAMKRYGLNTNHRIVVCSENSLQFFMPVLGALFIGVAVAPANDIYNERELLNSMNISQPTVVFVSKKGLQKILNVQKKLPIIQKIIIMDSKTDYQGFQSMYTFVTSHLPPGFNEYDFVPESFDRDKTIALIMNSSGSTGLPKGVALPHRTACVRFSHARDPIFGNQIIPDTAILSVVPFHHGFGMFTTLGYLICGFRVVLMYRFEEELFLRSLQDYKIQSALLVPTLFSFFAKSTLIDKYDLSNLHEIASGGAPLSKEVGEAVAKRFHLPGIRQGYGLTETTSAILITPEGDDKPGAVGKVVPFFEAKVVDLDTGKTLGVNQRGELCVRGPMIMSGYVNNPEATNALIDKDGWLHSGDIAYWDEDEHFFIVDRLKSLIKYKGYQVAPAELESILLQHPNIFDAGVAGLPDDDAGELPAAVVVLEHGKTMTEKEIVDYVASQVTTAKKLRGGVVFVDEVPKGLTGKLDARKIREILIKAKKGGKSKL
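Purified P. pyralis luciferase, 10 nM final, with Km-level 10 uM D-luciferin and 10 uM ATP in 50 mM Tris acetate pH 7.5, 10 mM Mg acetate, 0.01% Tween-20, 0.05% BSA; 6-point qHTS titration about 60 µM downward; luminescence read.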
KinaseGlo FLuc: counter-screen: inhibitors of Kinase-Glo firefly luciferase; Q27757; Kinase-Glo luciferase, ATP luminescence, 8 min; Potency, µM (titrated, usually from 38.3 µM), for the others: top-dose activity change, negative = inhibition, usual class: inhibitors; hit rate 0.28% among 200,000; AID 1379; further: on the % scale 0 is the no-effect control and ±100 the full control effect; nearly all actives have a fitted effect of over 60% in size
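Compound is pinned into ATP-containing buffer (10 uM ATP, imidazole pH 7.2, 7 mM MgCl2). Kinase-Glo luciferase reagent is then added. Light output is recorded following an 8-min room-temperature incubation.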
* = called active by the depositor; ? = inconclusive; . = no result shown; ! = not confirmed by another sample. Rows were chosen to be rich in hits. Some 7.5% of all compounds tested hit in one or more screens of this group. The call rests on the fitted dose curve; in most records, active means well fitted curve in the direction sought with a large enough effect; inconclusive means small, poorly fitted or top-dose-only effect, or another doubt; inactive means no such curve, though single readings can be large; an effect the other way counts as inactive or inconclusive. Potency means the concentration at half of the fitted maximal effect.

SMILES	ELG1 genotox	Rab9 prom act	NPC1 prom act	SMN2 splice enh	FLuc counter	KinaseGlo FLuc
Cc1cc(C)nc(Nc2n[nH]c(-c3ccccc3Br)n2)n1	18µM*	?	?	81%	9.5µM*	-18%
CC1CCCC(NC(=O)COC(=O)/C=C/c2ccc(S(=O)(=O)N3CCOCC3)cc2)C1C (stereo not drawn)	2%	-2%	3%	.	0%	.
COc1cc(/C=C2\C(=O)NN(c3ccccc3)C2=O)ccc1OCC(N)=O	0%	1%	-10%	6%	11µM*	-2%
CSc1nc2ccc(NC(=O)c3ccccn3)cc2s1	0.092µM*	0.4µM*	0.45µM*	.	0.43µM*	.
O=c1cnnc(N/N=C/c2cccs2)[nH]1	-4%	0%	3%	.	-3%	.
N=c1c(S(=O)(=O)c2ccc(Cl)cc2)cc2c(=O)n3ccccc3nc2n1C1CCCC1	-3%	-2%	1%	.	3%	.
COc1ccc(NC(=O)CSc2nncs2)cc1S(=O)(=O)N1CCCCC1	0%	.	.	.	.	.
O=C(Nc1nc(-c2ccccn2)cs1)c1cc2ccccc2o1	-8%	4%	9%	-77%	5.4µM*	-20%
Cc1nnc(SCc2ccc(C(=O)O)cc2)s1	-1%	18%	-1%	-8%	2%	-1%
NC(=O)CSc1nnc(NC(=O)c2ccc(S(=O)(=O)N3CCOCC3)cc2)s1	0%	7%	2%	.	?	.
Cc1ccccc1S(=O)(=O)Oc1ccc2ccc(O)cc2c1	8%	-3%	26%	.	17µM*	.
CCOC(=O)c1c(C)[nH]c(C)c1C(=O)CSc1nnc(-c2ccncc2)n1Cc1ccccc1	-9%	23%	5%	-8%	0%	-1%
Cc1ccc(C(=O)Nc2ccc3c(c2)C(=O)NC3=O)cc1	19%	14%	-2%	.	?	.
Cc1ccc(CNC(=O)C(=O)NCC2OCCCN2S(=O)(=O)c2ccc(F)cc2)cc1 (stereo not drawn)	-5%	5%	1%	.	-1%	.
O=C(/C=C/c1ccccc1)NCc1cccnc1	6%	18%	-1%	.	-2%	-3%
COc1ccc(OCc2cc(/C=N\NC(=O)c3ccccc3)ccc2OC)cc1	?	?	?	.	12µM*	.
Cc1cc(C)c2nc(-c3ccccn3)cc(C(=O)Nn3cnnc3)c2c1	0%	2%	-3%	0%	19µM*	0%
CN(Cc1ccccc1)c1ncnc2c1nnn2C	.	.	.	.	-7%	.
COc1ccc(CNC(=O)c2cccnc2Sc2ccc(Cl)cc2)cc1	1%	3%	-1%	-8%	-1%	2%
O=C(CC1C(=O)NCCN1CC1CCCCC1)NCc1ccc(F)cc1F (stereo not drawn)	?	2.8µM*	2.8µM*	.	?	-4%
Cc1ccc2c(=O)c(C(=O)NCc3cccs3)c[nH]c2c1	16%	?	17%	-1%	17µM*	-4%
COc1cc(/C=C2\SC(=S)N(NC(=O)c3ccccc3OC)C2=O)ccc1O	4%	-3%	-4%	.	4.3µM*	.
Cc1ccc(Nc2nc(N)c([N+](=O)[O-])c(NCCO)n2)cc1C	18%	10%	20%	.	15µM*	.
COc1ccc2c(Sc3ccccc3)c(C(=O)NCCc3ccc(Cl)cc3)[nH]c2c1	.	.	.	.	5.4µM*	.
Cc1ccc(CSC2=Nc3ccccc3C3=NC(CCC(=O)NCCc4ccccc4)C(=O)N23)cc1 (stereo not drawn)	.	.	.	.	-8%	.
SMILES	ELG1 genotox	Rab9 prom act	NPC1 prom act	SMN2 splice enh	FLuc counter	KinaseGlo FLuc
Cc1nnc(SCC(=O)c2ccc(C(C)C)cc2)s1	10%	?	29%	5%	9.5µM*	-1%
COc1ccc(CCNC(=O)CCc2cn(Cc3ccc(F)cc3)c3ccccc23)cc1OC	.	.	.	.	-8%	.
COc1ccc(-c2cc(C(=O)Nc3ccc(S(=O)(=O)Nc4onc(C)c4C)cc3)c3ccccc3n2)cc1	2%	-3%	2%	.	9.5µM*	.
Cc1csc2nc(COc3ccccc3NC(=O)c3ccco3)cc(=O)n12	.	.	.	-11%	2%	.
O=C(O)c1ccc(N/N=C/c2ccc(-c3ccccc3)cc2)cc1	?	0.32µM*	?	4µM*	0.48µM*	-2%
CCC1=[N+](CC(=O)c2ccc(C)cc2)CCn2cccc21	?	4µM*	27%	?	5%	1%
